The text below walks through data of PubChem BioAssay AID624481 (The Scripps Research Institute Molecular Screening Center, 2012).

Values without a mark were called inactive. Calls of active or inactive are those of the source. Cut-off read from the data, not from the text of the source: active = inhibition above about 50%; inactive = the rest.

By inhibition is commonly meant the relative decrease from the control value, in per cent.

In the experiment the target is Prolyl endopeptidase-like (Mus musculus) (UniProt Q8C167). The experiment is described as follows: mouse PREPL enzyme inhibition by screening hits – biochemical, gel-based competitive ABPP, fluorescence, HTS hits, PREPL inhibitor project (AID 624481). Particulars: purified mouse PREPL, at 20 µM, stronger effect = higher value.
Prolyl endopeptidase-like (Mus musculus), sequence (Q8C167 whole entry, looked up): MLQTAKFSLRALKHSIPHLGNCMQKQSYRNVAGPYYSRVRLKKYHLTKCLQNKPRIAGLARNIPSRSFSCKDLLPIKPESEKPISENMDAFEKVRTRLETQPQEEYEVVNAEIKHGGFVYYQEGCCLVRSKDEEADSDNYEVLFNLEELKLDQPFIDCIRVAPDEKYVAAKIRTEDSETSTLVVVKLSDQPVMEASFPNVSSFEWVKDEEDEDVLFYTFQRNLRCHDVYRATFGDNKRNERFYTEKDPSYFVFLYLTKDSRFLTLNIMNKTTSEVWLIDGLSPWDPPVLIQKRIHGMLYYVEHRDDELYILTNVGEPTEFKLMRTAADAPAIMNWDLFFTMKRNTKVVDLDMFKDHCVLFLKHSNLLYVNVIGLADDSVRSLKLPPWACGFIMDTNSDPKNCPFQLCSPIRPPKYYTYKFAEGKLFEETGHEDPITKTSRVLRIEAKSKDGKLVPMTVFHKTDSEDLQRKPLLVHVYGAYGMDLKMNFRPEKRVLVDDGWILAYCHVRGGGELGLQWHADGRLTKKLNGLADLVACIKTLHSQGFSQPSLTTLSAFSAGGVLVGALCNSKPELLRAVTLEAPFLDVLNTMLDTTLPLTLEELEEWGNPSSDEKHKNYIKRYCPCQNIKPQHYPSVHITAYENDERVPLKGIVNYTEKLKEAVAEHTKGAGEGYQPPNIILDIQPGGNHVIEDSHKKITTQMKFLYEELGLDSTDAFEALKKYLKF
Turning to `Clc1cccc(-c2ccc(C3Nc4cccc5cccc(c45)N3)o2)c1`, the inhibition is 100% (active).

For `C#CCOCCOCCOCCNc1nc(N2CCN(C(=O)CCCCCCCCCCNC(=O)Cn3cc(CCCCCN)nn3)CC2)nc(N2CCN(C(=O)CCCCCCCCCCNC(=O)Cn3cc(CCCCCN)nn3)CC2)n1`, the inhibition is -99%.

In the case of `Nc1nn(-c2ccccc2)c(N)c1N=Nc1ccccc1F`, the inhibition was -38%.

In the case of `CC(=NNc1nc2ccccc2[nH]1)c1cc2ccccc2o1`, the inhibition was -17%.

For the molecule `CN(C)CCN1C(=O)C(O)=C(C(=O)c2cc3ccccc3o2)C1c1ccc(N(C)C)cc1` (configuration not stated), the inhibition is -47%.

`Nc1[nH]n2c(=O)c3c(nc2c1N=Nc1ccc(Cl)cc1)CCCC3`: the inhibition was -12%.

Regarding `c1cncc(CNc2ccc3c(c2)OCO3)c1`, the inhibition was -50%.

Turning to `Oc1c(CN2CCOCC2)cc(COCc2ccccc2)c2cccnc12`, the inhibition was -145%.

As to `COc1ccc(C(=O)c2coc3ccc(O)c(CN4CCCCC4)c23)cc1`, the inhibition is -53%.

Regarding `CN(C)c1ccc(C=NNC(=S)NCc2ccccc2)cc1`, the inhibition is -20%.

For `CC(C)[C@H](CN1CCC[C@H]1CN1C(N)=NC[C@H]1C(C)C)N1C[C@@H](Cc2ccccc2)N(CCCC2CCCC2)C1=N`, the inhibition was 92% (active).

For `C[n+]1c(-c2ccccc2)sc(S)c1-c1ccccc1`, the inhibition is -31%.

For `O=C(CSc1cccc(C(F)(F)F)c1)Nc1ccc(N2CCOCC2)cc1`, the inhibition was -35%.

For the molecule `CCN1/C(=C/c2ccc3cc(C)ccc3[n+]2CC)Sc2ccccc21`, the inhibition is 98% (active).

Take `CSc1ccc2c(c1)N(CCC1CCCCN1C)c1ccccc1S2` (configuration not stated): the inhibition is -53%.

`C#CCOCCOCCOCCNc1nc(N2CCN(C(=O)[C@H](CCCCN)n3cc([C@@H](N)C(C)CC)nn3)CC2)nc(N2CCN(C(=O)[C@H](Cc3cc4ccccc4[nH]3)n3cc([C@@H](N)C(C)CC)nn3)CC2)n1` (some centres not stated): the inhibition was -33%.

Consider `CC(C)(C)n1cnc2cc(NCc3ccc(Br)cc3)ccc21`, for which the inhibition is -12%.

Take `CCN1/C(=C\c2ccc3ccccc3[n+]2CC)Sc2cc(C)ccc21`: the inhibition was 50% (active).

On to `CCC(CN(C)C)Oc1cc(NCc2ccccc2)c2ncn(C(C)C)c2c1` (configuration not stated), for which the inhibition is -65%.

Turning to `CC(C)NC(=O)c1sc(=S)n2c1[nH]c(=O)c1ccc(C(=O)NCCc3ccc(Cl)cc3)cc12`, the inhibition is -28%.

With `C#CCOCCOCCOCCNc1nc(N2CCN(C(=O)CCCCCCCCCCNC(=O)[C@H](CCCCN)n3cc(CCO)nn3)CC2)nc(N2CCN(C(=O)CCCCCCCCCCNC(=O)[C@H](CCCN=C(N)N)n3cc(C[C@@H](C)CC)nn3)CC2)n1`, the inhibition was -34%.

Consider `CC(C)n1cnc2c(NCc3ccccc3)cc(OCC3CCN(C)CC3)cc21`, for which the inhibition is -49%.

Regarding `O=S(=O)(c1ccc(-c2csc(=Nc3ccccc3)n2CCCN2CCOCC2)cc1)N1CCOCC1`, the inhibition was 57% (active).

With `Cc1sc2ncnc(NN=Cc3ccccc3O)c2c1C`, the inhibition is -89%.

Regarding `Clc1ccc2nc(-c3ccccn3)c(Nc3ccc4c(c3)OCO4)n2c1`, the inhibition is -49%.

`Oc1ccc(Nc2nc(N3CCCC3)c3ccccc3n2)cc1`: the inhibition was -60%.

Regarding `c1ccc(N2CCN(c3nc(-c4ccccn4)nc4ccccc34)CC2)cc1`, the inhibition was -283%.

Turning to `c1ccc(CNc2nc(-c3ccccn3)nc3ccccc23)cc1`, the inhibition was -89%.

In the case of `Cc1cccc(OCC(=O)Nc2ccc(N3CCN(C(=O)c4ccccc4)CC3)cc2)c1C`, the inhibition is -8%.

Regarding `CCCCNc1c(-c2ccc(SC(C)CC)cc2)nc2cnccn12` (configuration not stated), the inhibition is -22%.

On to `CCN(CC)c1ccc(-c2sc(Nc3ccccc3)n[n+]2-c2ccc(F)cc2)cc1`, for which the inhibition was -94%.

`c1ccc(-c2nc3ccccn3c2NC2CCCC2)nc1`: the inhibition was -69%.

Regarding `CC(C)C[C@@H]1CN=C(N)N1C[C@@H]1CCCN1C[C@@H](C(C)C)N1C[C@@H](Cc2ccccc2)N(CCCC2CCCC2)C1=N`, the inhibition is -52%.

For the molecule `COc1cccc2cc(C(=O)C3=C(O)C(=O)N(CCN4CCOCC4)C3c3ccc(C(C)(C)C)cc3)oc12` (configuration not stated), the inhibition was -36%.

As for `CCOc1ccc2[nH]c3c(N4CCc5ccccc5C4)ncnc3c2c1`, the inhibition was 1%.

On to `Cc1ccc(C2CC(c3cccc(C)c3)n3nc(N)nc3N2)cc1` (configuration not stated), for which the inhibition was -40%.

Consider `CC(C)Nc1ccc(Nc2ccnc3cc4ccccc4cc23)cc1`, for which the inhibition is -11%.
